BCR signal inh = inhibitors of chronic active B-cell receptor signaling; AID 493014; Potency, µM (top dose mostly 46.1 µM), for inactives: top-dose activity change, negative = inhibition, usual class: inhibitors; ABC-DLBCL IkBa-CBG/CBR reporter, luminescence ratio, 4 h; 0.05% of 340,000 active; active = well fitted inhibition curve with a large enough effect in the signal ratio, with a control signal flat, not every such curve was filed as active; inconclusive = small, poorly fitted or top-dose-only effect, or effect the other way, or a change in a side signal; the % refers to the signal ratio;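 note: potency is the fitted concentration of half-maximal effect; plate controls were basal doxycycline-induced cells for no effect and cells given 10 µM MG132 for full effect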
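TMD8 ABC-DLBCL cells carrying doxycycline-inducible green luciferase fused to IkappaBalpha plus unfused red luciferase were exposed to compounds (up to 46 uM) for 4 hrs at 37C. Activity came from the overlap-corrected green/red luminescence ratio.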
IL1B secr inh = blocks inflammasome-driven IL-1 beta release; THP-1 LPS/ATP IL-1B secretion, AlphaLISA, 16 h; stronger effect = lower value; activity change, % at 57.5 µM; 4.7% of 360,000 active; in the data active = activity change below about -50%; inconclusive = mostly about -30% to -49%; note: % is set by controls: 0 for no effect and ±100 for the full control effect
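Secreted IL-1B measured by AlphaLISA bead assay after 16 h compound exposure of THP-1 cells; compounds (final up to 57.5 uM) added 1 h before LPS (250 ng/mL) and ATP (1.25 mM) stimulation; lower signal means less secretion.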
MCF10A rerep = DNA re-replication induction in MCF 10a cells | Potency, µM (top dose mostly 46.1 µM), inactives show top-dose activity, positive = re-replication, hits mostly activators | 2.9% of 350,000 active | MCF 10A DNA re-replication, Hoechst nuclear intensity, 48 h; note: potency is the fitted concentration of half-maximal effect; % of control where 0% means no effect; nearly all actives have a fitted effect of over 50% in size
DT40 TDP1 CPT = growth inhibition of DT40 Tdp1-/-;hTDP1 cells with camptothecin (screen for TDP1 inhibitors); chicken DT40 Tdp1-/-;hTDP1 cells + 20 nM CPT, ATP luminescence, 48 h; Potency, µM (doses to about 46.2 µM), without a hit: at the highest dose activity change, negative = growth inhibition, actives largely listed as inhibitors; 12% of 420,000 active; AID 686979; note: potency is the fitted concentration of half-maximal effect; % is set by controls: 0 for no effect and ±100 for the full control effect; nearly all actives have a fitted effect of over 55% in size
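Cell growth measured by CellTiter-Glo luminescence after a minimum 48 h, 37 C compound exposure with 20 nM CPT in Tdp1-knockout DT40 cells stably expressing hTDP1, seeded 400/well; qHTS titration format.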
TDP1 cell noCPT = qHTS for Inhibitors of human tyrosyl-DNA phosphodiesterase 1 (TDP1): qHTS in cells in absence of CPT; Potency, µM (doses to about 46.2 µM), for inactives: top-dose activity change, negative = growth inhibition, most hits filed as inhibitors; DT40 Tdp1-/- hTDP1 cells, no CPT, ATP luminescence, 48 h; 15% of 420,000 active; AID 686978, 2013; note: potency is the fitted concentration of half-maximal effect; % is set by controls: 0 for no effect and ±100 for the full control effect; nearly all actives have a fitted effect of over 55% in size
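DT40 Tdp1-/-;hTDP1 cells, no CPT (DMSO vehicle only), 400 cells/well; compounds pin-transferred; ≥48 hr, 37 °C; CellTiter-Glo 30 min RT dark, luminescence read.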
SW480 rereplic = DNA re-replication induction in SW480 cells. 1.8% of 340,000 active. Potency, µM (titrated, usually from 46.1 µM), inactives show at the top dose re-replication activation, actives largely listed as activators. SW480 DNA re-replication, Hoechst DNA content imaging, 48 h. AID 624297; note: potency is the fitted concentration of half-maximal effect; % of control where 0% means no effect; nearly all actives have a fitted effect of over 55% in size
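SW480 cells exposed to compounds for 48 hr at 37 C, 5% CO2, then Hoechst-stained 40 min. Nuclear DNA content imaged by fluorescence scanning (405 nm excitation, 500-530 nm emission); re-replication scored as increased high-intensity nuclei.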
Active calls of the source: *. Rows were chosen to be rich in hits. Some 19% of all compounds tested hit in one or more screens of this group. Unless noted, calls come from the whole dose curve; as a rule, active = well fitted curve in the direction sought with a large enough effect; inconclusive = small, poorly fitted or top-dose-only effect, or another doubt; inactive = no such curve, though single readings can be large; an effect the other way counts as inactive or inconclusive.

For NC(=S)NN=C1CCCCCCCCCC1 the results were IL1B secr inh -1, MCF10A rerep inconclusive, DT40 TDP1 CPT 3.7µM*, TDP1 cell noCPT 10µM* and SW480 rereplic -4%.
`CCc1ccc2[nH]c(=O)c(CN(Cc3ccc(F)cc3)C(c3nnnn3CCN3CCOCC3)C(C)C)cc2c1` (configuration not stated) gave BCR signal inh 5%, IL1B secr inh 24, MCF10A rerep 6%, DT40 TDP1 CPT inconclusive, TDP1 cell noCPT inconclusive and SW480 rereplic -2%.
`COc1ccccc1NC(=O)Cn1c(=O)n(-c2cccc(Cl)c2)c(=O)c2c1c1cc(C)ccc1n2C` gave DT40 TDP1 CPT -8% and TDP1 cell noCPT -6%.
Screening O=C(O)C1C2CCC(C2)C1C(=O)Nc1cccc([N+](=O)[O-])c1 (configuration not stated) returned BCR signal inh -2%, IL1B secr inh 9, MCF10A rerep 17%, DT40 TDP1 CPT 7%, TDP1 cell noCPT -1% and SW480 rereplic -5%.
For Cc1ccc(C)c(N(CC(=O)NC(C)C)C(=O)CCC(=O)Nc2ccccn2)c1 the results were BCR signal inh -1%, IL1B secr inh -9, MCF10A rerep -10%, DT40 TDP1 CPT 30%, TDP1 cell noCPT 0% and SW480 rereplic inconclusive.
For Cc1cc(OCC(=O)N2CCN(c3ccccn3)CC2)cc(C)c1Br the results were BCR signal inh -7%, IL1B secr inh -9, MCF10A rerep inconclusive, DT40 TDP1 CPT inconclusive, TDP1 cell noCPT 16µM* and SW480 rereplic -8%.
COCCNC(=S)N(C)[C@H]1C[C@H]2c3cc(Oc4ccccc4C)ccc3CCN2C(=O)[C@H]1[C@H](C)O was read as IL1B secr inh -21, DT40 TDP1 CPT 15µM* and TDP1 cell noCPT 8.2µM*.
Screening Nc1c(C(=O)NCc2ccco2)c2nc3ccccc3nc2n1CCc1ccc(F)cc1 returned BCR signal inh inconclusive, IL1B secr inh -116*, MCF10A rerep inconclusive, DT40 TDP1 CPT 21µM*, TDP1 cell noCPT 18µM* and SW480 rereplic 5.8µM*.
Cc1cccc(C)c1OCC(=O)N1CC2(C)CC1CC(C)(C)C2 (configuration not stated) was read as BCR signal inh inconclusive, IL1B secr inh -9, MCF10A rerep 13%, DT40 TDP1 CPT inconclusive, TDP1 cell noCPT 14µM* and SW480 rereplic 1%.
For COc1ccc(C(=O)Cn2c(C(C)=O)nc3ccccc32)cc1 the results were IL1B secr inh 13, MCF10A rerep 13%, DT40 TDP1 CPT 15µM*, TDP1 cell noCPT 7.3µM* and SW480 rereplic 3%.
`Cc1ccc2c(c1)nnn2C1CCN(CC(=O)Nc2ccccc2N2CCOCC2)CC1` gave BCR signal inh 7%, IL1B secr inh -53*, MCF10A rerep 0%, DT40 TDP1 CPT 18µM*, TDP1 cell noCPT 23µM* and SW480 rereplic 11%.
CC1=NN(c2ccccc2)C(=O)C1C(=O)C(=O)Nc1ccc(F)cc1 (configuration not stated) was read as BCR signal inh inconclusive, IL1B secr inh -10, MCF10A rerep 7%, DT40 TDP1 CPT inconclusive, TDP1 cell noCPT inconclusive and SW480 rereplic 2%.
Screening O=C(CSc1nnc(CNc2ccc(F)cc2)o1)N1c2ccccc2Sc2ccccc21 returned BCR signal inh inconclusive, IL1B secr inh inconclusive, MCF10A rerep 10%, DT40 TDP1 CPT 21µM*, TDP1 cell noCPT 26µM* and SW480 rereplic -2%.
CCC(C)c1ccccc1OCCCNC1CCCC1 (configuration not stated) was read as BCR signal inh inconclusive, IL1B secr inh -70*, MCF10A rerep 0%, DT40 TDP1 CPT inconclusive, TDP1 cell noCPT 18µM* and SW480 rereplic 20%.
For CCOC(=O)c1c(NC(=S)N2CCCCC2)sc2c1CCN(C(=O)OCC)C2 the results were BCR signal inh inconclusive, MCF10A rerep 21µM*, DT40 TDP1 CPT inconclusive, TDP1 cell noCPT inconclusive and SW480 rereplic -44%.
`O=S(=O)(c1ccc2nc(N3CCN(c4ccccc4)CC3)ccc2c1)N1CCCCC1` gave BCR signal inh -7%, IL1B secr inh 2, MCF10A rerep 2%, DT40 TDP1 CPT -1%, TDP1 cell noCPT -22% and SW480 rereplic 4%.

Screening data deposited in PubChem by National Center for Advancing Translational Sciences (NCATS).
